Bioassay records (PubChem)
This is one part of a sample in which hits are shown more often than they occur.
RBX1-CUL1 inh: human ROC1-CUL1 E3 ligase inhibition; P62877+Q13616; in vitro K48 di-Ub FRET, acceptor:donor ratio, 45 min; inhibition, % at 10 µM; 140,000 tested, 0.6% active; in the data active = inhibition above about 25%
Large screens that a line does not name were inactive.

CC(=O)Nc1nnc(SCc2ccccc2Cl)s1	none
O=C(c1ccc2ccccc2c1)C1CCCN(C(=O)CCN2CCCC2=O)C1 (centres undefined)	none
CCCCCOc1ccc(C2C(C(=O)c3cc4ccccc4o3)C(=O)C(=O)N2c2nc3ccc(OCC)cc3s2)cc1OC (centres undefined)	none
c1ccc(CNc2ncnc3c2oc2ccccc23)cc1	none
Cc1cc(Cl)c2c(N)c(C)cc(C)c2n1	RBX1-CUL1 inh 91
Cc1c(CC(=O)N(C)C2CCOCC2)c2c(n1CC(C)C)CC(C)(C)CC2=O	none
Cc1ccc(NC(=O)Nc2ccc(Cl)cc2)cc1[N+](=O)[O-]	none
O=C(CCC1CCCN(C(=O)Cc2ccc(Cl)cc2)C1)N1CCCC1 (centres undefined)	none
CCOC(=O)C1=C(C)N=c2s/c(=C/c3ccc(C(=O)O)cc3)c(=O)n2C1c1ccc(C(C)C)cc1 (centres undefined)	RBX1-CUL1 inh 90
CC(O)c1cccc(NC(=O)COc2ccc(Cl)cc2)c1 (centres undefined)	none
O=C1NC(=S)N(c2ccc(Br)cc2)C(=O)/C1=C/c1ccc(Sc2nc3ccccc3[nH]2)o1	RBX1-CUL1 inh 108
COC(=O)c1ccc(/C=C2\SC(=S)N(CO)C2=O)cc1	none
CCOc1ccc2c(c1)-c1c(ssc1=Nc1ccc(Cl)cc1)C(C)(C)N2	none
O=C1C(=O)N(c2nnc(SCc3ccccc3Cl)s2)C(c2ccc(Cl)cc2)C1C(=O)c1cc2ccccc2o1 (centres undefined)	RBX1-CUL1 inh 29
CC1=NN(c2ccc(Cl)c(C(=O)O)c2)C(=O)/C1=C\c1cnn(-c2ccc(C)c(C)c2)c1	RBX1-CUL1 inh 100
Cc1ccc(N2C(=O)C(=O)N=C(Cl)C2Cl)cc1 (centres undefined)	none
Cc1cc(C(F)(F)F)nn1CC(=O)N1CCCCCC1	none
CC(=O)c1ccc(NC(=O)/C=C/c2ccc(C)o2)cc1	none
C=CCN1C(=O)S/C(=C\c2ccc(-c3ccc(Br)cc3)o2)C1=O	none
COc1ccc(/C=C2/C(=O)NN(c3ccc(Br)cc3)C2=O)cc1	none
O=C(O)CCSc1ncnc2ccccc12	none
C=CCn1c(SCC(=O)Nc2cccc(C(F)(F)F)c2)nc2sc3c(c2c1=O)CCC3	none
CN1CCN(C(c2ccccn2)c2c(-c3ccccc3)n(O)c3ccccc23)CC1 (centres undefined)	none
COc1cc(/C=C2\C(=O)NN(c3ccccc3)C2=O)ccc1OCc1ccccc1	none
COc1ccc(C(=O)OCC(=O)c2ccc(OC(=O)c3ccccc3)cc2)cc1	none
O=C1c2cc(Cl)ccc2OCC1Br (centres undefined)	none
CCCc1noc(-c2ccc(C3CCC(CCC)CC3)cc2)n1 (centres undefined)	none
CCC(C)NS(=O)(=O)c1ccc(OC)c(C(=O)O)c1 (centres undefined)	none
COc1ccc(C(=O)c2cc3ccccc3cc2N)cc1	none
CCCCCC(=O)Oc1ccccc1N1C(=O)c2ccccc2C1=O	none
CCc1ccc(N2C(=O)/C(=C/c3cccn3C(C)(C)C)C(=O)NC2=S)cc1	none
O=S(=O)(O)SCCN1CCc2ccccc21	RBX1-CUL1 inh 28
CCOC(=O)c1ccc(NN2C(=O)c3ccc(Br)cc3C2=O)c([N+](=O)[O-])c1	none
CC(=O)c1ccc(Sc2ccc(Cl)cc2C(=O)O)cc1	none
COc1cc(C=C2C(=O)c3ccccc3C2=O)cc(Br)c1OCC(=O)O	RBX1-CUL1 inh 76
CC1=NNC(=O)C1N=Nc1c(C)n(C)n(-c2ccccc2)c1=O (centres undefined)	RBX1-CUL1 inh 39
CCOc1c(Cl)cc(C(=O)Nc2ccccc2C(F)(F)F)cc1Cl	none
Cc1cccc(OCC(=O)Nc2ccc(OCc3nc4ccccc4s3)cc2C)c1	none
COc1cc(/C=C2\SC(=S)N(Cc3ccccc3)C2=O)ccc1OCC(=O)O	none
CCCCSc1nc(O)cc(=O)n1C1CCCCC1	none
CCOc1cc(C(c2c(C)[nH][nH]c2=O)c2c(C)[nH][nH]c2=O)cc(I)c1OC	none
CCN(CC)c1ncccc1CNCc1ccc(Cl)s1	none
CCC(=O)NNc1cc(N2CCCC2)nc(N2CCCC2)n1	RBX1-CUL1 inh 74
CC(C)CCC(=O)NCC1Cc2cccc(-c3cncnc3)c2O1 (centres undefined)	none
O=C1c2c(Cl)c(Cl)c(Cl)c(Cl)c2C(=O)C1C(c1ccccc1)c1ccccc1	RBX1-CUL1 inh 62
O=C(CCc1nnc(-c2ccc3c(c2)OCO3)o1)N(CC1CC1)CC1CCCO1 (centres undefined)	none
Cc1ccc(C)c(S(=O)(=O)N2CCN(C(=O)C(C)(C)C)CC2)c1	none
Cc1ccc([C@H]2Nc3ccc(S(=O)(=O)Nc4cccc(Cl)c4C)cc3[C@H]3C=CC[C@H]32)cc1	none
CC(C)CS(=O)(=O)c1ncc(CN2CCCC2)n1Cc1ccccc1	none
CCN=C1CC=CC=C(C(=O)/C=C/c2ccc(Cl)c(Cl)c2)C1=O	RBX1-CUL1 inh 62.0
CN(c1ccc(C(=O)NC(C)(C)C)cc1)S(C)(=O)=O	none
O=C(c1ccccn1)N1CCc2cc(S(=O)(=O)NC3CCCC3)ccc21	none
CC1=NN(c2ccc(C)cc2)C(=O)/C1=C\c1ccc(OC(C)C)cc1	none
Cc1ccccc1C(=O)N1CCN(c2ccc(NC(=O)c3ccccc3Br)cc2)CC1	none
COc1cc(Br)cc(/C=N/NC(=O)CSc2nnc(-c3ccc(C)cc3)n2C)c1O	none
Cn1nc(C(=O)N2CCN(c3ccc(Cl)cc3)CC2)c2c1-c1ccccc1SC2	none
